The record followed here is PubChem BioAssay AID624352 (Sanford-Burnham Center for Chemical Genomics, 2012).

Out of some 360,000 compounds screened, about 2,600 (0.72%) were called active. The full list was thinned out, with actives kept by preference. Unmarked numbers belong to inactive results.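 How the source made its calls: active means inhibition of the luminescence signal of 40% or more relative to plate controls, in a single-dose primary screen at 18.75 µM; inactive means the rest.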

This assay can be described thus: blockers of HIF-2a driven luciferase – luminescence, 786-0 RCC cells, primary screen (AID 624352). Conditions: 786-0 RCC cells HIF-2a reporter, overnight, at 18.8 µM, active compounds read high.
Consider `Cc1nn(-c2ccccc2)c(C)c1NC(=O)COC(=O)Cc1ccccc1`, for which the inhibition is 8.24%.
Then `CCOC(=O)[C@]12Cc3ccccc3[C@H]1N(C1CCCCC1)C(=O)c1cc(OC)ccc12`, with 81.9% (active); and `CC(Cc1cccs1)NCc1ccc(Cl)cc1` (stereo not given), with -5.05%.
Turning to `CN1CCN(Cc2ccccc2C(F)(F)F)CC1`, the inhibition was 9.38%.
Under `Cc1ccc(P(=S)(c2ccc(C)o2)N2CCOCC2)o1` stands -0.609%.
On to `Cc1nc2nc(C)c(CCC(=O)N3CCC4(CC3)OCCO4)c(C)n2n1`, for which the inhibition was -0.723%.
Then `Cc1nc2ccccn2c1P(=S)(N1CCCCC1)N1CCCCC1`, with 18.1%; and `O=c1[nH]c(=O)n(-c2ccc(F)cc2)c(O)c1C=NCCN1CCCCC1`, with 24.6%; and `CCCCCCCCCCCCn1ccc(=N)cc1`, with 51.2% (active).
Then `C[C@]12CC[C@H](O)CC1=C([N+](=O)[O-])CC1C2CC[C@@]2(C)C1CC[C@@H]2O` (stereo not given in full), with -4.21%.
As for `NC(=O)Nc1cccc(C(F)(F)F)c1`, the inhibition is 1.29%.
Then `Cc1ccc(C(C)C)c(OCC(=O)N2CCN(CC(=O)N3CCOCC3)CC2)c1`, with -3.94%; and `CC(=CCOc1ccc2ccc(=O)oc2c1)C1=CC(=O)C(C)(C)O1`, with 65.2% (active).
For `CC(C)c1c(CN(C)C(C)Cc2ccccc2)n(C)n(-c2ccccc2)c1=O` (stereo not given), the inhibition was 17.5%.
Then `CC(=O)OC1C2(CC3N4C(=O)C5(CO)SSC4(CC31O)C(=O)N5C)OC(C)C(C)(C)C2=O` (stereo not given), with 91.3% (active); and `O=P(OC1=CCCCC1)(c1ccccc1)c1ccccc1`, with 12.4%; and `C[C@]12CC[C@H](O)C[C@H]1CC[C@@H]1C2CC[C@]2(C)[C@@H](C3=CC(=O)OC3)[C@@H](O)C[C@]12O` (stereo not given in full), with 33.4%.
Under `CC=C(C)C(=O)OC1CCN2CC=C(COC(=O)C(O)(C(C)OC)C(C)(C)O)C12` (stereo not given) stands 3.51%; under `COC1C(O)C(C)OC(OC2CCC3(C=O)C(CCC4C3CCC3(C)C(C5=CC(=O)OC5)CCC43O)C2)C1O` (stereo not given), 82.4% (active); under `Cc1cccc(-n2c(O)c(/C=N/N3CCOCC3)c(=O)[nH]c2=S)c1`, 19.1%.
In the case of `COC(=O)C[C@H]1CC[C@H]2NC[C@@H](O)COC[C@@H]2O1`, the inhibition is 10.3%.
Then `COc1cc(OC)cc(C2(C#N)CCN(C)CC2)c1`, with 13.2%; and `COc1ccc(Br)cc1CNCCc1cccc(Cl)c1`, with 7.99%; and `CCOC(=O)C1CN(C)CCC1=O` (stereo not given), with 12.2%.
Under `COC(=O)C1=C(c2cc3ccccc3s2)C[C@@H]2CC[C@H]1N2C(=O)NC(C)C` stands 6.19%.
Turning to `O=c1c2ccccc2nc(CBr)n1-c1ccc(Cl)cc1`, the inhibition is -7.93%.
`COc1ccc(CCn2c(O)c(C=NCCCn3ccnc3)c(=O)[nH]c2=O)cc1OC`: the inhibition was 11.2%.
Take `c1ccc2sc(C3CCCNC3)nc2c1` (stereo not given): the inhibition is -94.5%.
Then `CC[C@H]1CC2CN3CCc4c([nH]c5ccccc45)C(C(=O)OC)(C2)C13` (stereo not given in full), with 20.3%; and `O=C1NC(=O)C(Cc2ccccc2)C(=O)N1`, with 0.735%.
For `CCC(C)(O)C(=O)OC1C(=O)OC2CC3C(C)=CC(=O)C(O)C3(C)C3C4(O)OCC23C1C(C)C4O` (stereo not given), the inhibition is 66.3% (active).
Regarding `CC1([N+](=O)[O-])COP(=O)(Nc2ccc(F)cc2)OC1` (stereo not given), the inhibition is 17.4%.
Under `CN(C)CC1Oc2ccccc2OC1(O)c1ccccc1` (stereo not given) stands 55.3% (active); under `CCOC(=O)[C@]12Cc3cc(OC)ccc3[C@H]1N(C(C)C)C(=O)c1ccccc12`, 24.5%; under `COC(=O)CN(CCCl)P1(=O)OCCCN1CCCl` (stereo not given), 6.36%.

As a reminder, the inhibition is the drop in the measured response relative to a control, in per cent.
